Assay outcomes (PubChem BioAssay)
Giardia killer: Giardia lamblia killing; Giardia lamblia trophozoite viability; activity change, % at 7.66 µM, hits read low; 0.15% of 340,000 active; in the data active means activity change below about -80%; inconclusive means between about -30% and that limit;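 further: parasites exposed to compound for two days anaerobically before the ATP read; on the % scale 0 is the no-effect control and ±100 the full control effect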
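Anaerobic 48 hrs incubation at 37 deg C of 100 trophozoites/well with test compounds; ATPLite 1-Step luminescence, 15-30 min RT, reports cellular ATP as viability.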
TGFb SMAD3 inh: TGF-b pathway inhibition; HepG2 CAGA-GFP TGF-b/SMAD3 reporter, GFP fluorescence, 18 h; TGF-beta stimulated, 500 pg/mL final; Potency, µM (highest dose often 46.1 µM), without a hit: at the highest dose activity, negative = inhibition, usual class: inhibitors; 1.2% of 410,000 active; further: potency means the concentration at half of the fitted maximal effect; on the % scale 0 is the no-effect control and ±100 the full control effect; nearly all actives have a fitted effect of over 65% in size
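Read-out: total well GFP (ex488/em500-530) summed from mean per-cell fluorescence. Cells: HEPG2 CAGA-GFP, 1% FBS DMEM, 18 h at 37 degrees C with 500 pg/mL final TGF-beta. Unstimulated wells served as the full-inhibition control; stimulated DMSO wells = 0%.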
S2 tox: cell viability loss in ATXN counter-screen; S2 cells (HEK-293 line with an ATXN2-luciferase reporter) viability, CellTiter-Fluor protease fluorescence, 24 h; Potency, µM (titrated, usually from 56.7 µM), usual class: cytotoxic; 0.49% of 400,000 active; further: potency means the concentration at half of the fitted maximal effect; nearly all actives have a fitted effect of over 40% in size
ATXN2 expr inh: reduces ATXN2 reporter expression in HEK-293 cells; HEK-293 ATXN2-luciferase reporter, luminescence, 24 h; Potency, µM (highest dose often 57 µM), for the others: top-dose activity change, negative = inhibition, most hits filed as inhibitors; 0.72% of 360,000 active; AID 1745845; further: potency means the concentration at half of the fitted maximal effect; on the % scale 0 is the no-effect control and ±100 the full control effect; nearly all actives have a fitted effect of over 55% in size
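ATXN2-luciferase reporter cells (luciferase flanked by upstream and downstream ATXN2 gene portions) were treated 24 h at 37 °C with compounds at up to 57 uM. SteadyGlo luminescence gave expression; GF-AFC fluorescence gave viability.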
uPA surface inh: cell surface uPA generation inhibition. cell surface uPA generation assay, qHTS. Potency, µM (series often up to 38.3 µM), for the others: at the highest dose activity change, negative = inhibition, most hits filed as inhibitors. 0.31% of 330,000 active; active means well fitted inhibition curve with a large enough effect; inconclusive means small, poorly fitted or top-dose-only effect; inactive means no such curve, though single readings can be large or run the other way; tested in mouse RAW 264.7 cells; further: potency means the concentration at half of the fitted maximal effect; on the % scale 0 is the no-effect control and ±100 the full control effect; nearly all actives have a fitted effect of over 55% in size
HepG2 tox: kills HepG2 cells in TGF-b inhibitor counter-screen | HepG2 CAGA-GFP viability, ATP luminescence, 18 h | Potency, µM (highest dose often 46.1 µM), for the others: top-dose activity change, negative = cytotoxicity, usual class: cytotoxic | AID 588856 | 0.76% of 410,000 active; further: potency means the concentration at half of the fitted maximal effect
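HepG2 CAGA-GFP cells (1000/well, DMEM with 1% FBS) received compound, then TGF-beta at 500 pg/mL final, and were incubated 18 hours at 37 degrees C. Viability was read by CellTiter-Glo luminescence. Media-only wells were set as complete cell-killing and DMSO as no toxicity.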
* marks the source's active call; other numbers are inactive results. The list is not random: actives were taken first. Their share in the collection is about 2.6%. Unless noted, the call rests on the fitted dose curve; in most records, active means well fitted curve in the direction sought with a large enough effect; inconclusive means small, poorly fitted or top-dose-only effect, or another doubt; inactive means no such curve, though single readings can be large; an effect the other way counts as inactive or inconclusive.

How did Clc1ccc2c(N/N=C/c3cccnc3)ccnc2c1 do in these assays?
Giardia killer: 4; TGFb SMAD3 inh: -26%; S2 tox: inconclusive; ATXN2 expr inh: inconclusive; uPA surface inh: -2%; HepG2 tox: -19%

Results for COC(=O)c1cc(=O)n(Cc2ccc3c(c2)OCO3)c(=Nc2ccc(F)cc2)s1 ?
Giardia killer: -18; TGFb SMAD3 inh: 0%; S2 tox: inactive; ATXN2 expr inh: -30%; uPA surface inh: inconclusive; HepG2 tox: -26%

How did NC(=O)c1ccc(N=Cc2c(O)ccc3ccccc23)cc1 do in these assays?
Giardia killer: -14; TGFb SMAD3 inh: 9%; S2 tox: inactive; ATXN2 expr inh: -3%; uPA surface inh: 1%; HepG2 tox: -14%

Results for CC(C)(C)n1ncc2c(=O)n(Cc3cccc(-c4cccs4)c3)cnc21 ?
TGFb SMAD3 inh: inconclusive; HepG2 tox: -17%

How did c1cncc(OC2CCN(Cc3ccc4c(c3)CN(Cc3nc5ccccc5s3)CCO4)CC2)c1 do in these assays?
S2 tox: inactive

Results for O=C(Nc1ccc(Cl)cn1)c1ccc([N+](=O)[O-])o1 ?
Giardia killer: inconclusive; TGFb SMAD3 inh: 11µM*; S2 tox: inactive; ATXN2 expr inh: inconclusive; uPA surface inh: -13%; HepG2 tox: 18µM*

Results for O=C(Nc1ccc(Cl)cn1)c1cnn2c1NC(=C1CC1)C=C2C(F)F ?
TGFb SMAD3 inh: -1%; HepG2 tox: -4%

Results for CC(C)c1nc(C(=O)N2CCOc3ccc(CN4CCN(c5ccccn5)CC4)cc3C2)cs1 ?
S2 tox: inactive

Results for O=S(=O)(c1ccc(OCC2CO2)cc1)c1ccc(OCC2CO2)cc1 (stereo not given) ?
Giardia killer: -10; TGFb SMAD3 inh: inconclusive; S2 tox: inconclusive; uPA surface inh: 5.6µM*; HepG2 tox: -64%

What do the screens show for `Cc1cccc(Nc2nc(N)c([N+](=O)[O-])c(N3CC(C)CC(C)C3)n2)c1` (stereo not given)?
Giardia killer: 8; TGFb SMAD3 inh: inconclusive; S2 tox: inconclusive; ATXN2 expr inh: -16%; uPA surface inh: -7%; HepG2 tox: 11µM*

Results for Cc1c(C(=O)N2CCCC(C)C2)sc2ncnc(NCCN3CCCCC3)c12 (stereo not given) ?
S2 tox: inactive

How did CCOC(=O)c1ccc(N(C(=O)c2ccccc2)c2ccccc2)cc1 do in these assays?
TGFb SMAD3 inh: inconclusive; HepG2 tox: -32%

Results for Cc1cc(C)c2sc(N(CCN(C)C)C(=O)c3c(F)cccc3F)nc2c1 ?
Giardia killer: -2; TGFb SMAD3 inh: inconclusive; S2 tox: inactive; ATXN2 expr inh: -17%; uPA surface inh: -2%; HepG2 tox: -40%

How did COc1cc(/C=N/NC(=O)c2ccc(Cn3cc([N+](=O)[O-])cn3)o2)cc(Br)c1O do in these assays?
Giardia killer: 24; TGFb SMAD3 inh: 16µM*; S2 tox: inactive; ATXN2 expr inh: -3%; uPA surface inh: 3%; HepG2 tox: -82%

What do the screens show for `COc1ccccc1-c1ccc(C(=O)NCCN2CCOCC2)c(N2CCN(c3ccccc3F)CC2)n1`?
S2 tox: inactive

How did Cc1ccc(-c2nnc(Nc3ccc(CC(N)=O)cc3)c3ccccc23)cc1S(N)(=O)=O do in these assays?
Giardia killer: -27; TGFb SMAD3 inh: inconclusive; S2 tox: inactive; ATXN2 expr inh: -1%; uPA surface inh: 3%; HepG2 tox: -33%

How did Fc1ccc(-c2nc3n(n2)Cc2ccccc2-3)cc1 do in these assays?
Giardia killer: -16; TGFb SMAD3 inh: inconclusive; S2 tox: inactive; ATXN2 expr inh: 52%; uPA surface inh: -10%; HepG2 tox: 8.9µM*

What do the screens show for `COc1cccc(C(=O)Nc2nnc(SCC(=O)Nc3ccc(NC(C)=O)cc3)s2)c1`?
Giardia killer: inconclusive; TGFb SMAD3 inh: -18%; S2 tox: inactive; ATXN2 expr inh: 13%; uPA surface inh: 2µM*; HepG2 tox: -3%

Results for CCc1ccccc1NC(=O)c1ccc2c(O)c(S(=O)(=O)c3ccccc3)c(=O)[nH]c2c1 ?
TGFb SMAD3 inh: -1%; S2 tox: inactive; ATXN2 expr inh: 8%; HepG2 tox: 3%

What do the screens show for `CN(CC(=O)Nc1ccc(Cl)c(C(F)(F)F)c1)C(=O)COc1cccc2cccnc12`?
TGFb SMAD3 inh: -5%; S2 tox: inactive; HepG2 tox: -27%

How did COc1ccc(-c2csc(N(CCCN(C)C)C(=O)c3ccccc3C)n2)cc1 do in these assays?
Giardia killer: -6; TGFb SMAD3 inh: inconclusive; S2 tox: inactive; ATXN2 expr inh: inconclusive; uPA surface inh: -9%; HepG2 tox: 10µM*

Results for N#Cc1sc2nc(N3CCCCC3)c3c(c2c1N)CCCC3 ?
Giardia killer: 20; TGFb SMAD3 inh: 11µM*; S2 tox: inactive; ATXN2 expr inh: -22%; uPA surface inh: 2%; HepG2 tox: -100%

Results for NC(=O)NC(=O)COC(=O)c1ccc(Cl)c(S(=O)(=O)N(Cc2ccccc2)c2ccc(Cl)cc2)c1 ?
Giardia killer: 0; TGFb SMAD3 inh: 14%; S2 tox: inactive; ATXN2 expr inh: -5%; uPA surface inh: -7%; HepG2 tox: 0%

How did CCOC(=O)c1cccc(NC(=O)Nc2ccc(OCC)cc2)c1 do in these assays?
Giardia killer: -6; TGFb SMAD3 inh: -29%; S2 tox: inconclusive; uPA surface inh: inconclusive; HepG2 tox: -38%

How did CC(=O)Nc1cccc(-c2csc(C(C)(O)c3cccc(F)c3)n2)c1 (stereo not given) do in these assays?
TGFb SMAD3 inh: -2%; S2 tox: inactive; ATXN2 expr inh: -16%; HepG2 tox: -8%

Results for C/C(=N/Nc1ccc([N+](=O)[O-])cc1)c1ccc(C)cc1C ?
Giardia killer: -1; TGFb SMAD3 inh: 3.5µM*; S2 tox: inconclusive; ATXN2 expr inh: -13%; uPA surface inh: -7%; HepG2 tox: -37%

What do the screens show for `O=C(OCC12CC3CC(CC(C3)C1)C2)c1ccc(NCc2cc(O)ccc2O)cc1`?
Giardia killer: -3; TGFb SMAD3 inh: inconclusive; S2 tox: 13µM*; ATXN2 expr inh: 10µM*; uPA surface inh: -6%; HepG2 tox: 11µM*

How did CCN1CCOC(CC(=O)Nc2ccc([N+](=O)[O-])cc2)C1=O (stereo not given) do in these assays?
Giardia killer: -5; TGFb SMAD3 inh: 0%; S2 tox: inactive; ATXN2 expr inh: 23%; uPA surface inh: 2%; HepG2 tox: 20µM*

Results for COc1cccc(/C=N/NC(=O)CNC(=O)C2COc3ccccc3O2)c1O (stereo not given) ?
Giardia killer: 1; TGFb SMAD3 inh: -14%; S2 tox: inactive; ATXN2 expr inh: 8.9µM*; uPA surface inh: inconclusive; HepG2 tox: -4%

Results for O=C(CNC(=O)c1ccccc1)N/N=C/c1ccc([N+](=O)[O-])s1 ?
Giardia killer: -24; TGFb SMAD3 inh: 11µM*; S2 tox: inconclusive; ATXN2 expr inh: inconclusive; uPA surface inh: -18%; HepG2 tox: 14µM*
